Source: PubChem BioAssay (Tox21)
Unmarked numbers belong to inactive results. Results filed as inconclusive are left out. Entries that show only a call come without a potency. Activity calls are given as the source filed them. The call rests on the fitted dose curve; in most records, active means well fitted curve in the direction sought with a large enough effect in the repeat runs; inconclusive means weak or mixed curves; inactive means no such curve, though single readings can be large; an effect the other way counts as inactive or inconclusive.

Experiments:
[1] = qHTS RealTime-Glo MT Cell Viability Assay in HepG2 cells - 24 hour (AID 1224867); further: nearly all actives have a fitted effect of over 50% in size
Outline: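 Cell number in HepG2 cultures estimated from NanoLuc luminescence generated by metabolic reduction of a prosubstrate by living cells. The homogeneous, nonlytic format allowed repeated reads at 0, 8, 16, 24, 32 and 40 h of compound exposure.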

[2] = qHTS RealTime-Glo MT Cell Viability Assay in HEK293 cells - 32 hour (AID 1224868); further: nearly all actives have a fitted effect of over 50% in size; further: potency means the concentration at half of the fitted maximal effect
Outline: (§1)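 Homogeneous bioluminescent viability format in HEK293 cells (600 cells/well). Following 5 h at 37 C/5% CO2, 23 nL compound was pintooled; the signal was measured repeatedly during 40 h incubation.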

[3] = A CellTox Green Cytotoxicity Assay to monitor cytotoxicity in HEK293 cells - 0 hour (AID 1224869); further: nearly all actives have a fitted effect of over 50% in size
Outline: (§2)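 Real-time, in one plate: 600 HEK293 cells/well with dead-cell DNA dye, pinned compound after 5 h, 37 C incubation over 40 h; viable cells give no appreciable fluorescence.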

[4] = qHTS RealTime-Glo MT Cell Viability Assay in HepG2 cells - 40 hour (AID 1224870); further: nearly all actives have a fitted effect of over 50% in size
Outline: (§3)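 Real-time viability: cells seeded at 600 per well together with NanoLuc and cell-permeant prosubstrate, compounds added after 5 h incubation. Luminescence tracked at 0, 8, 16, 24, 32 and 40 h of exposure.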

[5] = A CellTox Green Cytotoxicity Assay to monitor cytotoxicity in HEK293 cells - 40 hour (AID 1224871); further: nearly all actives have a fitted effect of over 45% in size
Outline: as §2

[6] = qHTS RealTime-Glo MT Cell Viability Assay in HEK293 cells - 16 hour (AID 1224872); further: nearly all actives have a fitted effect of over 50% in size; further: potency means the concentration at half of the fitted maximal effect
Outline: as §1

[7] = qHTS RealTime-Glo MT Cell Viability Assay in HepG2 cells - 8 hour (AID 1224873); further: nearly all actives have a fitted effect of over 55% in size
Outline: as §3

[8] = qHTS RealTime-Glo MT Cell Viability Assay in HEK293 cells - 40 hour (AID 1224874); details: RealTime-Glo luminescence; max response: stronger effect = lower value; further: nearly all actives have a fitted effect of over 50% in size; further: potency means the concentration at half of the fitted maximal effect
Outline: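 Kinetic, non-lysing viability readout. Seed HEK293 (600/well) with reagent, incubate 5 h at 37 C/5% CO2, pin 23 nL compound in DMSO, incubate at 37 C, read luminescence at 0, 8, 16, 24, 32, 40 h.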

[9] = A CellTox Green Cytotoxicity Assay to monitor cytotoxicity in HEK293 cells - 24 hour (AID 1224875); further: series mostly up to about 77 µM; nearly all actives have a fitted effect of over 45% in size
Outline: as §2

[10] = A CellTox Green Cytotoxicity Assay to monitor cytotoxicity in HepG2 cells - 16 hour (AID 1224876); further: nearly all actives have a fitted effect of over 45% in size; further: potency means the concentration at half of the fitted maximal effect
Outline: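 Cytotoxicity was tracked as dead-cell DNA fluorescence in HepG2 cells treated with test compounds at 37 C; each time-point value comes from one kinetic series spanning 0, 8, 16, 24, 32 and 40 h.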

SMILES	outcome [1]	Potency [2]	Potency [3]	outcome [4]	Potency [5]	Potency [6]	outcome [7]	max response [8]	Potency [9]	Potency [10]	Potency [8]
OCCCCCCCl	inactive	inactive	inactive	inactive	inactive	inactive	inactive	-5.21%	inactive	inactive	–
CC(=O)Nc1ncc([N+](=O)[O-])s1	inactive	inactive	inactive	inactive	inactive	inactive	inactive	0.8%	inactive	–	–
CCN1CN(CC)CN(CC)C1	inactive	inactive	inactive	inactive	inactive	inactive	inactive	4.59%	inactive	inactive	–
CCN(CCC#N)c1ccccc1	inactive	inactive	inactive	inactive	inactive	inactive	inactive	2.36%	inactive	inactive	–
CC(Cl)COP(=O)(OCC(C)Cl)OCC(C)Cl (stereo not given)	inactive	inactive	inactive	inactive	inactive	inactive	inactive	-0.188%	inactive	inactive	–
CCC(C)(CCC(C)C)C(=O)[O-].CCC(C)(CCC(C)C)C(=O)[O-].[Zn+2] (stereo not given)	inactive	inactive	inactive	inactive	inactive	inactive	inactive	0.868%	inactive	inactive	–
CO[Si](CCCCl)(OC)OC	inactive	inactive	inactive	inactive	inactive	inactive	inactive	28.4%	inactive	inactive	–
C=CCOc1c(Br)cc(Br)cc1Br	inactive	inactive	inactive	inactive	inactive	inactive	inactive	2.02%	inactive	inactive	–
CC(=O)OC[C@H]1O[C@@H](OC(C)=O)[C@H](OC(C)=O)[C@@H]1OC(C)=O	inactive	inactive	inactive	inactive	inactive	inactive	inactive	5.33%	inactive	inactive	–
OC[C@@H](O)[C@H](O)[C@@H](O)[C@@H](O)CO	inactive	inactive	inactive	inactive	inactive	inactive	inactive	0.901%	inactive	inactive	–
O=C1OC(=O)c2cc(Oc3ccc4c(c3)C(=O)OC4=O)ccc21	inactive	inactive	inactive	inactive	inactive	inactive	inactive	3.57%	inactive	inactive	–
CCCOCCOCCOCCO	inactive	inactive	inactive	inactive	inactive	inactive	inactive	-22.3%	inactive	inactive	–
FC(F)(F)c1ccc(Cl)cc1Cl	inactive	inactive	inactive	inactive	inactive	inactive	inactive	6.78%	inactive	inactive	–
C1CCN2C[C@@H]3C[C@@H](CN4CCCC[C@@H]34)[C@H]2C1	inactive	inactive	inactive	inactive	inactive	inactive	inactive	1.31%	inactive	inactive	–
O=S1(=O)CCCC1	inactive	inactive	inactive	inactive	inactive	inactive	inactive	9.26%	inactive	inactive	–
CCCCCC1CCCC(=O)O1 (stereo not given)	inactive	inactive	inactive	inactive	inactive	inactive	inactive	7.32%	inactive	inactive	–
O=S(=O)(O)c1cc(O)ccc1O	inactive	inactive	inactive	inactive	inactive	inactive	inactive	9.53%	inactive	–	–
CCCCCCCCCCCCC1CO1 (stereo not given)	inactive	inactive	inactive	inactive	inactive	inactive	inactive	-5.34%	inactive	inactive	–
Nc1ccc(S(=O)(=O)Nc2ccccn2)cc1	inactive	inactive	inactive	inactive	inactive	inactive	inactive	-4.15%	inactive	inactive	–
CCNC(=O)NCCCOc1cccc(CN2CCCCC2)c1	inactive	inactive	inactive	inactive	inactive	inactive	inactive	-3.36%	inactive	–	–
CNC(=O)NC	inactive	inactive	inactive	inactive	inactive	inactive	inactive	1.12%	inactive	inactive	–
Cc1ccccc1C(=O)N1CC/C(=N\OS(=O)(=O)O)c2ccc(Cl)cc21	inactive	inactive	inactive	inactive	inactive	inactive	inactive	-2.43%	inactive	–	–

SMILES	outcome [1]	Potency [2]	Potency [3]	outcome [4]	Potency [5]	Potency [6]	outcome [7]	max response [8]	Potency [9]	Potency [10]	Potency [8]
CC(C)CCC(=O)CCC(C)C	inactive	inactive	inactive	inactive	inactive	inactive	inactive	1.42%	inactive	inactive	–
C[C@@H]1C[C@H]2[C@@H]3C[C@H](F)C4=CC(=O)C=C[C@]4(C)[C@@]3(F)[C@@H](O)C[C@]2(C)[C@@]1(O)C(=O)CO	inactive	inactive	inactive	inactive	inactive	inactive	inactive	-1.4%	inactive	inactive	–
NS(=O)(=O)c1cc2c(cc1Cl)NC(CC1CCCC1)NS2(=O)=O (stereo not given)	inactive	inactive	inactive	inactive	inactive	inactive	inactive	5.55%	inactive	–	–
C[Si]1(C)N[Si](C)(C)N[Si](C)(C)N1	inactive	inactive	inactive	inactive	inactive	inactive	inactive	16.3%	inactive	inactive	–
CC1CCC(C(C)(C)S)C(=O)C1 (stereo not given)	inactive	3.09 µM (active)	inactive	inactive	inactive	6.92 µM (active)	inactive	–	inactive	inactive	3.09 µM (active)
CC(C)COC(=O)CC(C(=O)OCC(C)C)S(=O)(=O)O (stereo not given)	inactive	inactive	inactive	inactive	inactive	inactive	inactive	-3.15%	inactive	inactive	–
CCC(=O)c1ccc(O)cc1	inactive	inactive	inactive	inactive	inactive	inactive	inactive	-7.06%	inactive	inactive	–
CN(C)CCOCCN(C)CCO	inactive	inactive	inactive	inactive	inactive	inactive	inactive	-7.32%	inactive	inactive	–
COC(OC)C(C)c1ccccc1 (stereo not given)	inactive	inactive	inactive	inactive	inactive	inactive	inactive	5.02%	inactive	inactive	–
CCCCCCCCCCCCCCCC(=O)NCCO	inactive	inactive	inactive	inactive	inactive	inactive	inactive	-2.85%	inactive	8.49 µM (active)	–
O=C1CC[C@H](C(=O)N2CCCCC2)N1	inactive	inactive	inactive	inactive	inactive	inactive	inactive	-2.81%	inactive	inactive	–
CCS(=O)(=O)CCn1c([N+](=O)[O-])cnc1C	inactive	inactive	inactive	inactive	inactive	inactive	inactive	-0.732%	inactive	inactive	–
Nc1cc(S(=O)(=O)O)ccc1S(=O)(=O)O	inactive	inactive	inactive	inactive	inactive	inactive	inactive	21%	inactive	inactive	–
Cc1ccc(S(=O)(=O)NC(=O)NC2CCCCCCC2)cc1	inactive	inactive	inactive	inactive	inactive	inactive	inactive	0.902%	inactive	inactive	–
CCCCOC(=O)C(C)OC(=O)CCC (stereo not given)	inactive	inactive	inactive	inactive	inactive	inactive	inactive	13%	inactive	inactive	–
CC1(N)CCC(C(C)(C)N)CC1 (stereo not given)	inactive	inactive	inactive	inactive	inactive	inactive	inactive	-1.45%	inactive	inactive	–
CCC1Nc2cc(Cl)c(S(N)(=O)=O)cc2S(=O)(=O)N1 (stereo not given)	inactive	inactive	inactive	inactive	inactive	inactive	inactive	-2.14%	inactive	inactive	–
c1ccccc1	inactive	inactive	inactive	inactive	inactive	inactive	inactive	-3.11%	inactive	inactive	–
CC(=O)OCC(=O)[C@@]1(O)[C@H](OC(C)=O)C[C@H]2[C@@H]3CCC4=CC(=O)C=C[C@]4(C)[C@@]3(F)[C@@H](O)C[C@@]21C	inactive	inactive	inactive	inactive	inactive	inactive	inactive	3.94%	inactive	inactive	–
CCCCCC1Nc2cc(C(F)(F)F)c(S(N)(=O)=O)cc2S(=O)(=O)N1 (stereo not given)	inactive	inactive	inactive	inactive	inactive	inactive	inactive	-1.2%	inactive	inactive	–
Cc1ccc2c(c1)c1c3n2CCNC3CCC1 (stereo not given)	inactive	inactive	inactive	inactive	inactive	inactive	inactive	0.813%	inactive	inactive	–
